# Screening results as filed in PubChem BioAssay.
# IDH1 R132H inh = qHTS for Inhibitors of mutant isocitrate dehydrogenase 1 (IDH1): qHTS; IDH1-R132H enzyme, NADPH consumption, diaphorase/resazurin fluorescence; Potency, µM (doses to about 76.6 µM), for inactives: at the highest dose activity change, negative = inhibition, hits mostly inhibitors; 0.093% of 390,000 active; Isocitrate dehydrogenase [NADP] cytoplasmic (Homo sapiens), O75874; further: potency means the concentration at half of the fitted maximal effect; on the % scale 0 is the no-effect control and ±100 the full control effect; nearly all actives have a fitted effect of over 65% in size
#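 IDH1-R132H (0.5 ug/mL) preincubated 30 min with compound, then NADPH (0.016 mM) and alpha-KG (2 mM) added; 80 min at RT, pH 7.5. Remaining NADPH coupled via diaphorase/resazurin to fluorescence (540/590 nm); concentration-response curves normalized to no-enzyme control.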
# a7 integrin act = qHTS for Activators of Integrin-Mediated Alleviation for Muscular Dystrophy; alpha7betagal myoblasts, beta-gal FDG fluorescence, 48 h; Potency, µM (doses to about 38.3 µM), for inactives: top-dose activation, actives largely listed as activators; 0.064% of 350,000 active; AID 624291, 2012;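 further: potency means the concentration at half of the fitted maximal effect; 100% = response of the positive control SU9516; nearly all actives have a fitted effect of over 60% in size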
#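 Alpha7betagal+/- myoblasts (passage 13) were plated 16-24 hr, then exposed to compounds (1:260 dilution of DMSO stock) for 48 hours at 37C. After MPER lysis, β-galactosidase reporter activity was read as FDG fluorescence (ex 480/em 540) after 30 minutes.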
# B2AR arrestin = qHTS assay of beta-arrestin-biased ligands of beta2-adrenergic receptor; Potency, µM (series often up to 46.1 µM), for the others: at the highest dose activation, actives largely listed as activators; 0.02% of 330,000 active; beta-arrestin recruitment to beta2AR, cell-based reporter; Beta-2 adrenergic receptor (Homo sapiens), P07550;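 further: potency means the concentration at half of the fitted maximal effect; 0% = DMSO controls and full agonism = EC100 isoproterenol or metaproterenol; nearly all actives have a fitted effect of over 65% in size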
# Target sequence (P07550 whole entry, looked up): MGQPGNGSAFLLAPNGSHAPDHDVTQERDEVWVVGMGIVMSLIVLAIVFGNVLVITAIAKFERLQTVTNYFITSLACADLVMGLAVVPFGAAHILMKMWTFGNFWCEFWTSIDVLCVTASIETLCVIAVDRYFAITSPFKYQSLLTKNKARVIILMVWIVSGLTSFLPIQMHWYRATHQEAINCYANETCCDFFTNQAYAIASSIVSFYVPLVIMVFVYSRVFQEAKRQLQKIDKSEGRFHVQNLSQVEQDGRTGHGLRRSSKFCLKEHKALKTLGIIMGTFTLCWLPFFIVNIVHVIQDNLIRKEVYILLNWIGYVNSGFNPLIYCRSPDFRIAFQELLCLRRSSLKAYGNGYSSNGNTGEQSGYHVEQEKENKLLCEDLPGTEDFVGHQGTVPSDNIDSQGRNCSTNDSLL
# DRD3 antagonist = qHTS of D3 Dopamine Receptor Antagonist: qHTS | D(3) dopamine receptor (Homo sapiens), P35462 | D3R cells, DiscoveRx beta-arrestin luminescence, antagonist mode; active compounds read low | max response, negative = inhibition, % | 2.5% of 360,000 active; in the data active means max response below about -50%; inconclusive means no clear call, values can overlap the other calls; further: on the % scale 0 is the no-effect control and ±100 the full control effect
#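 Cells expressing the human receptor were seeded at 1500 cells/well, incubated overnight at 37 degrees C in 5% CO2, then exposed to library compounds with dopamine controls for 90 minutes at 37 degrees C before luminescent detection.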
# D3 ag = qHTS of D3 Dopamine Receptor Agonist: qHTS; D3R DiscoveRx beta-arrestin cells, luminescence, 90 min; max activation, %; 0.58% of 410,000 active; AID 652048, 2013; in the data active means max activation above about 30%; further: 0% is about no effect
#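 Cells at 1500/well, incubated overnight, then treated with pinned compounds (dopamine as control) for 90 min at 37 degrees C. DiscoveRx reagent added for 30 - 60 minutes at room temperature; luminescence read.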
# * hit, by the source's call; ? = inconclusive; . = no result given; ! = not confirmed by another sample; [ ] = another dose, or the depositor's remark. Hits are enriched below; roughly 2.9% of the tested compounds scored in any of these assays. Unless noted, the call rests on the fitted dose curve; in most records, active means well fitted curve in the direction sought with a large enough effect; inconclusive means small, poorly fitted or top-dose-only effect, or another doubt; inactive means no such curve, though single readings can be large; an effect the other way counts as inactive or inconclusive.
SMILES,IDH1 R132H inh,a7 integrin act,B2AR arrestin,DRD3 antagonist,D3 ag
CS(=O)(=O)c1nc(-c2ccccc2)cc(C(F)(F)F)n1,1%,-58%,0%,-120*,-19
Cc1c(C(=O)O)cccc1-n1c(C)cc(/C=N/Nc2ccc([N+](=O)[O-])cn2)c1C,-11%,2.8µM*,-1%,-30,-10
Cc1ccc(C)c(N2CCN(C(=O)COc3cc(=O)n(C)c4ccccc34)CC2)c1,20%,-23%,0%,46,5
CC(C)N(c1ccccc1)c1ccc(NC(=S)NCCN(C)C)cc1,-11%,-60%,0%,-73*,-13
COC(=O)C1=C(C)N(CCc2cc(OC)c(OC)c(OC)c2)C(=O)N[C@H]1c1ccccc1,-3%,-10%,.,27,16
CCn1c(SCC(=O)N2CCC(C)CC2)nnc1-c1ccccc1O,5%,.,.,.,0
CCCn1c2ccccc2c2cnn(CC(=O)N3CCC(C(=O)OCC)CC3)c(=O)c21,-15%,.,.,.,-11
CCc1ccc(NC(=O)c2nn(-c3ccc(OC)cc3)c(=O)c3c2c2ccccc2n3C)cc1,.,.,.,.,5
COc1ccc(NC(=O)CSc2nc3nc(C)c(Cc4ccccc4)c(C)n3n2)cc1OC,15%,.,.,.,-24
COc1ccccc1C(=O)NCCN1CCN(c2ccccc2)CC1,4%,13%,0%,0,42*
Cc1ccc(Cc2c(-c3ccc(Cl)cc3)nc3cc(C)ccn23)cc1,36%,-2%,.,?,-15
CC1(C(=O)NCc2ccccc2)Cc2c(-c3ccccc3)ccnc2O1 (configuration not stated),.,.,.,?,-14
COc1ccc(Cn2c(SCc3cc(C)ccc3C)nc3cc(OC)c(OC)cc3c2=N)cc1,?,-68%,0%,0,44*
Cc1ccc(C(NC(=O)/C=C\c2ccc3c(c2)OCO3)C(=O)Nc2ccc3c(c2)OCO3)cc1 (configuration not stated),3%,-13%,1%,-88*,-28
CC1CCN(C(=O)CSc2c3c(nc4ccc(Cl)cc24)CCCC3)CC1,18%,.,.,.,69*
CCOC(=O)N1CCc2c(sc3c2c(=O)n(Cc2ccccc2)c(=O)n3CC(=O)Nc2cccc(CC)c2)C1,-9%,.,.,.,-1
O=[N+]([O-])c1cc(-c2nc(-c3cccnc3)no2)ccc1NCc1ccccc1,-5%,.,.,.,-5
Cc1ccccc1N1C(N)=NC(N)=NC1(C)C,0%,8%,0%,32,0
CN(C)c1ccc(C(=O)c2ccccc2C(=O)O)c(O)c1,4%,13%,0%,4,2
CCOC(=O)c1c(C)[nH]c(C)c1S(=O)(=O)NCC1CCN(Cc2cccc(Cl)c2)CC1,1%,-17%,0%,?,-19
Cc1ccc(OCC(=O)Nc2ccccc2C(=O)OCc2cc(=O)n3nc(C4CC4)sc3n2)cc1,8%,.,.,.,37*
C=C1C(=O)[C@]23C[C@H]1CCC2[C@]1(C)CCC[C@@](C)(C(=O)O)C1C[C@@H]3O (some centres not stated),.,.,.,-89*,-13
O=C(NCC(c1ccc(F)cc1)N1CCOCC1)c1nn(-c2ccccc2)c(=O)c2ccccc12 (configuration not stated),3%,-21%,0%,-83*,-24
CNc1oc(Cc2ccccc2)nc1S(=O)(=O)c1ccccc1,-1%,-54%,0%,-89*,4
CC(=O)N1Cc2cc(C(=O)NCC(F)(F)F)nc(-c3cccc(-c4cccnc4)c3)c2[C@H]1CCO,.,.,.,?,-12
SMILES,IDH1 R132H inh,a7 integrin act,B2AR arrestin,DRD3 antagonist,D3 ag
Cc1occc1-c1nnc(SCC(=O)c2ccc(Cl)cc2)n1C,10%,0%,0%,-56*,-12
CCN(CC)c1ccc(NC(=O)CCCN2C(=O)C(c3ccccc3)Oc3cccnc32)c(C)c1 (configuration not stated),0%,.,.,.,-4
COc1ccc(Br)cc1CNC(=O)Cn1c(=O)c2cccn2c2ccc(F)cc21,12%,.,.,.,-5
OC(COC1CCCCC1)CN1CCN(c2ccccc2)CC1 (configuration not stated),0%,18%[7.66 µM],0%,-61*,4
Cc1cc(C)nc(SCC(=O)Nc2nc(-c3ccccc3)c(-c3ccccc3)o2)n1,4%,2%,13%,43,33*
CC(C)C[C@H]1COCCS(=O)(=O)N1Cc1ccccc1F,13%,3%,.,-4,42*
S=c1[nH]nc(Cc2sc(-c3ccccc3)nc2-c2ccccc2)o1,-2%,8%,0%,-67*,4
O=c1c2ccccc2sn1-c1cccc(Cl)c1,-5%,-51%,.,?,-6
COc1ccc2c(c1)CO[C@]21O[C@H](CCO)C[C@H](O)[C@H]1O,.,.,.,-69*,-12
CCOc1cccc(/C(O)=C2/C(=O)C(=O)N(Cc3cccnc3)C2c2ccco2)c1 (configuration not stated),7%,16%,-1%,-5,-1
CCN(CC)S(=O)(=O)c1cc(NC(=O)CSc2nnc(N)s2)ccc1C,9%,12%,0%,-19,0
COc1cc(O)c(C(CCN2CCN(c3ccccc3)CC2)c2ccc3c(c2)OCO3)c(OC)c1 (configuration not stated),-8%[38.3 µM],-14%,1%,-108*,-63
CN(C)c1ccc(-c2nc(-c3ccco3)no2)cc1[N+](=O)[O-],0%,.,.,.,16
CC(C)C[C@H]1CNC(=O)C(=O)N1CC1CCN(CC2CCC(C(C)(C)C)CC2)CC1 (some centres not stated),28%,10%,.,-57*,-35
CC(=O)c1ccc(S(=O)(=O)N2CCN(C(=O)c3ccc(-n4nc(C)c(Cl)c4C)cc3)CC2)cc1,0%,0%,0%,18,77*
O=C1C(=O)c2cccnc2-c2ncccc21,.,.,.,-87*,-13
C[C@@H]1[C@H](O)[C@@H](C)/C=C/C=C\C=C\C=C\C=C\C=C\C=C\[C@H](O[C@@H]2O[C@H](C)[C@@H](O)[C@H](N)[C@@H]2O)C[C@@H]2O[C@](O)(C[C@@H](O)C[C@@H](O)[C@H](O)CC[C@@H](O)C[C@@H](O)CC(=O)O[C@H]1C)C[C@H](O)[C@H]2C(=O)O (stereo in doubt),.,.,.,.,-14
O=C(CN1CCN(c2ccccn2)CC1)Nc1ccc(OCc2ccccc2)cc1,-1%,-27%,0%,13,50*
Cc1ccc(S(=O)(=O)N/N=C\c2cccnc2)cc1,0%,31%,0%,-7,5
N/C(Cc1cccc2ccccc12)=N\OC(=O)Cc1cccs1,7%,14%,0%,-10,5
